According to PubChem BioAssay (EPA / NIEHS):
Records with an inconclusive call do not appear. Calls of active or inactive are those of the source. Rule for the calls: active = hit-call score of the fitted dose curve at least 0.9, where 1 is the maximum; inconclusive = response in the unintended direction; inactive = score below 0.9.

Assay: Tanguay_ZF_120hpf_EYE_legacy: (Legacy) Oregon State University Tanguay Lab 120 Hour Post-fertilization zebrafish Assay for Eye Malformation (AID 2283636);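 note: binary presence or absence of eye malformation scored by brightfield in 120 hpf larvae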
Description: Tanguay_ZF_120hpf_legacy is a whole embryo, multiplexed endpoint assay using zebrafish larvae exposed for 120 hours post fertilization on a 96-well plate.Tanguay_ZF_120hpf_EYE_legacy is one of one assay component(s) measured or calculated from the Tanguay_ZF_120hpf_legacy assay. It is designed to make measurements of zebrafish development as detected with brightfield microscopy of developing zebrafish embryos.Data from the assay component Tanguay_ZF_120hpf_EYE_legacy was analyzed into 1 assay endpoints. This assay endpoint, Tanguay_ZF_120hpf_EYE_legacy, was analyzed in the positive analysis fitting direction relative to DMSO as the negative control and baseline of activity. Using a type of morphology reporter, gain-of-signal activity can be used to understand changes in developmentals as they relate to the whole embryo. To generalize the intended target to other relatable targets, this assay endpoint is annotated to the zebrafish development intended target family, where the subfamily is embryonic eye development.
Zebrafish husbandry: Tropical 5D wild-type adult zebrafish were housed in at an approximate density of 1000 per 100 gallon tank at the Sinnhuber Aquatic Research Laboratory, Oregon State University, Corvallis, OR. Each tank was kept at standard laboratory conditions of 28C on a 14-h light/10-h dark photoperiod in fish water consisting of reverse osmosis water supplemented with a commercially available salt (Instant Ocean). Spawning funnels were placed into the tanks the night prior, and embryos were collected and staged. To increase bioavailability, the chorion was enzymatically removed using pronase (63.6mg/ml, >/= 3.5U/mg, Sigma-Aldrich: P5147) at 4 hours post fertilization (hpf) using a custom automated dechorionator.Chemical exposures: Six hpf dechorionated embryos were placed 1 embryo per well in a 96-well plate prefilled with 90 ul of EM using automated embryo placement systems (AEPS). Ten microliters of each row of dilution plate 2 was added to 2 exposure plates. The final DMSO concentration used was 0.64% (vol/vol). Thirty-two embryos were also exposed to 5uM trimethyltin chloride (positive control). Plates were sealed to prevent evaporation and foil covered to reduce light exposure and kept in a 28C incubator. Embryos were statically exposed until 120 hpf. At 24 hpf, embryos were assessed for photomotor response using a custom photomotor response analysis tool (PRAT) and for developmental toxicity endpoints (MO24: mortality at 24 hpf, DP: developmental progression, SM: spontaneous movement, and NC: notochord distortion). At 120 hpf, locomotor activity was measured using Viewpoint Zebralab and assessed for 18 endpoints. Zebrafish acquisition and analysis program (ZAAP), a custom program designed to inventory, acquire, and manage zebrafish data, was used to collect developmental endpoints as either present or absent (i.e., binary responses were recorded). If mortality occurred for an embryo (at either 24 or 120 hpf), the non-mortality endpoints were not measured.

Row | Compound | outcome
1 | Cc1cc(=O)[nH]c(=S)[nH]1 | inactive
2 | CCCCCCCCCCCCCO | inactive
3 | CC(=O)OCCOCCOCCOC(C)=O | inactive
4 | CC(=O)OC/C=C(\C)CCC=C(C)C | inactive
5 | Nc1ccccc1N | inactive
6 | NC(=O)Cn1c(=O)cc(CCN2CCN(c3nccc4sccc34)CC2)c2ccc(F)cc21 | inactive
7 | CCNc1cccc(C)c1 | inactive
8 | Cc1c(C(=O)O)c(O)cc2c1C(=O)c1c(O)c([C@@H]3O[C@H](CO)[C@@H](O)[C@H](O)[C@H]3O)c(O)c(O)c1C2=O | inactive
9 | Oc1ccc2c(c1)OC[C@@H](N1CCC(O)(c3ccc(F)cc3)CC1)[C@H]2O | inactive
10 | CCCCCCC(=O)OCC | inactive
11 | C=CCOC(=O)c1ccccc1C(=O)OCC=C | inactive
12 | COCCOC[C@H](CC1(C(=O)NC2CCC(C(=O)O)CC2)CCCC1)C(=O)Oc1ccc2c(c1)CCC2 (stereo not given in full) | inactive
13 | Nc1ccc2c(c1)C(=O)c1ccccc1C2=O | inactive
14 | CCCCCCCCCCCCCCCC | inactive
15 | OC[C@@H](O)[C@@H](O)[C@H](O)[C@H](O)CO | inactive
16 | Nc1ccc(S(=O)(=O)c2ccc(N)cc2)cc1 | inactive
17 | C=CCc1ccc(O)c(OC)c1 | inactive
18 | NS(=O)(=O)c1cc2c(cc1Cl)NCNS2(=O)=O | inactive
19 | CC(CO)OC(C)CO (stereo not given) (tested in a mixture with another compound) | inactive
20 | CCCCCCCC=O | inactive

Row | Compound | outcome
21 | CCc1c(C(=O)NN2CCCCC2)nn(-c2ccc(Cl)cc2Cl)c1-c1ccc(Br)cc1 | inactive
22 | CCCCCCCCCCCCCCCCCC(=O)O | inactive
23 | O=C(N[C@@H](Cc1ccccc1)[C@@H](O)C(=O)N1C[C@@H](O)[C@@H](O)C1)c1cc2cc(Cl)ccc2[nH]1 | inactive
24 | COc1cc(S(=O)(=O)O)c(C)cc1N=Nc1c(O)ccc2cc(S(=O)(=O)O)ccc12 | inactive
25 | NCC1(Cc2noc(=O)[nH]2)CCCCC1 | inactive
26 | O=[N+]([O-])C(CO)(CO)CO | inactive
27 | CCOC(=O)CCC(=O)OCC | inactive
28 | CCCCc1ccc2c(n1)[C@@H](c1ccc(OC)cc1C[C@H](C)C(=O)O)[C@H](C(=O)O)[C@H]2c1ccc2c(c1)OCO2 | inactive
29 | Cc1ccc(C)c(O)c1C | inactive
30 | CC(C)(C)c1cc(O)c(C(C)(C)C)cc1O | inactive
31 | c1cc(-c2ccncc2)ccn1 | inactive
32 | CCCCCCCCCCCC(=O)OC | inactive
33 | CC1(C)NC(=O)NC1=O | inactive
34 | Oc1ccc2ccccc2c1N=Nc1ccccc1 | inactive
35 | O=C(O)CCCCC(=O)O | inactive
36 | CC(C)c1ccc(C(=O)N=C(N)N)cc1S(C)(=O)=O | inactive
37 | Cc1nc(C)nc(N2C[C@@H](C)N(c3ccnc([C@@H](C)O)n3)[C@@H](C)C2)n1 | inactive
38 | CC=Cc1ccc(O)c(OC)c1 | inactive
39 | NCCO | inactive
40 | Cc1nc(-c2ccc3c(c2)CCN(CCC2CCC(NC(=O)/C=C/c4ccc(F)cc4)CC2)CC3)no1 (stereo not given) | inactive
